The record followed here is PubChem BioAssay (Tox21).

Results filed as inconclusive are left out. A call without a number means that no potency is given here. Activity calls are given as the source filed them. Unless noted, the call rests on the fitted dose curve; in most records, active means well fitted curve in the direction sought with a large enough effect in the repeat runs; inconclusive means weak or mixed curves; inactive means no such curve, though single readings can be large; an effect the other way counts as inactive or inconclusive.

Tested on in one assay: not listed separately
Kind of assay: qHTS assay to identify small molecule antagonists of the peroxisome proliferator-activated receptor delta (PPARd) signaling pathway - cell viability counter screen (AID 743213). Further: nearly all actives have a fitted effect of over 50% in size. To be noted: PPARd-bla HEK293H viability, CellTiter-Glo luminescence, 17 h; series mostly up to 62 µM. Summed up: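 In this counter screen, HEK293H cells carrying a UAS-beta-lactamase reporter are co-treated with test compounds and 300 nM L165041 (final) for 17 h at 37 C; cell viability is quantified by CellTiter-Glo luminescence.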
(In qHTS, concentration-response curves come from the screen itself.)
On to `CN1[C@@H]2CC[C@H]1CC(OC(=O)c1c[nH]c3ccccc13)C2` (stereo not given in full), for which the Potency result was “inactive”.

Take `O=S(=O)(O)C(F)(F)F`: the Potency entry is “inactive”.

In the case of `CCN1CC(CCN2CCOCC2)C(c2ccccc2)(c2ccccc2)C1=O` (stereo not given), the Potency result is “inactive”.

Take `CCOc1ccc(OCC)c(Cl)c1`: the Potency entry was “inactive”.

With `CC(C)(C)c1cccc(O)c1`, the Potency entry was “inactive”.

In the case of `OCCN1CCN(CCO)CC1`, the Potency entry is “inactive”.

As to `CCc1cc(Cl)c(OC)c(C(=O)NC[C@@H]2CCCN2CC)c1O`, the Potency result was “inactive”.

Turning to `CC(C)C1=CC2=CC[C@@H]3[C@](C)(CCC[C@@]3(C)C(=O)O)[C@H]2CC1`, the Potency entry is “inactive”.

For `O=Cc1ccc(F)c(Br)c1`, the Potency entry is “inactive”.

Take `CC(=O)OC1C2(C)CCC(C2)C1(C)C` (stereo not given): the Potency entry is “inactive”.

In the case of `CO[Si](C)(C)OC`, the Potency entry was “inactive”.

Turning to `CC(C)C(=O)OCC(C)(C)C(O)C(C)C` (stereo not given), the Potency entry is “inactive”.

In the case of `C[C@@H]1CN(c2c(F)c(N)c3c(=O)c(C(=O)O)cn(C4CC4)c3c2F)C[C@H](C)N1`, the Potency entry is “inactive”.

Consider `COC(=O)N[C@H](C(=O)N[C@@H](Cc1ccccc1)[C@@H](O)CN(Cc1ccc(-c2ccccn2)cc1)NC(=O)[C@@H](NC(=O)OC)C(C)(C)C)C(C)(C)C`, for which the Potency entry was “inactive”.

Regarding `CCCCCCCCCC#N`, the Potency entry was “inactive”.

On to `Cc1ccc(C)c(N)c1`, for which the Potency result was “inactive”.

Regarding `O=C1CCCc2ccccc21`, the Potency result was “inactive”.

With `O=CCCc1ccccc1`, the Potency entry is “inactive”.

Turning to `Cc1cn([C@@H]2O[C@H](CO)[C@@H](O)[C@@H]2F)c(=O)[nH]c1=O`, the Potency result was “inactive”.

Consider `O=C(O)C(=O)Cc1c[nH]c2ccccc12`, for which the Potency entry is “inactive”.

For the molecule `CCCCN1C[C@H](O)[C@@H](O)[C@H](O)[C@H]1CO`, the Potency result is “inactive”.

Turning to `CC/C=C\CCOC(=O)CCCCC`, the Potency entry was “inactive”.

Take `COc1ccccc1N1CCN(CCCNc2cc(=O)n(C)c(=O)n2C)CC1`: the Potency entry was “inactive”.

`CC1(C)C(=O)N(Cl)C(=O)N1Br`: the Potency entry is “inactive”.

On to `CN(C)CCOc1ccccc1Cc1ccccc1`, for which the Potency result was “inactive”.

Take `CN(C)Cc1ccccc1`: the Potency entry is “inactive”.

Take `CC(Oc1c(Cl)cccc1Cl)C1=NCCN1` (stereo not given): the Potency result is “inactive”.

Turning to `O=C(O)CN(CCN(CC(=O)O)CC(=O)O)CCN(CC(=O)O)CC(=O)O`, the Potency result was “inactive”.

On to `Cc1ccc([N+](=O)[O-])c(N)c1`, for which the Potency entry was “inactive”.

Regarding `O=C(CCCl)NCc1ccccc1`, the Potency entry is “inactive”.

`NC/C=C/C(=O)O`: the Potency entry was “inactive”.

As for `Nc1cccc(S(=O)(=O)O)c1`, the Potency result is “inactive”.

For the molecule `CN1CCC[C@@H]1Cc1c[nH]c2ccc(CCS(=O)(=O)c3ccccc3)cc12`, the Potency entry was “inactive”.

Regarding `CC(C)OC(C)C`, the Potency entry was “inactive”.

In the case of `CCOC(=O)c1cc(=O)c2c(OCC(COc3cccc4oc(C(=O)OCC)cc(=O)c34)OC(=O)[C@@H](N)CCCCN)cccc2o1`, the Potency result is “inactive”.

`CC(C)=CCC[C@](C)(O)[C@@H]1CC=C(C)CC1`: the Potency result is “inactive”.

Regarding `O=C(C(Cl)Cl)N1CCOC12CCCCC2`, the Potency result is “inactive”.

For the molecule `C[C@]12CCC(=O)C=C1CC[C@@H]1[C@@H]2CC[C@@]2(C)[C@H]1CC[C@]2(O)C(=O)CO`, the Potency entry is “inactive”.

As for `CC(C)Nc1nc(N)nc(Cl)n1`, the Potency result is “inactive”.

The target in a further assay is Peroxisome proliferator-activated receptor delta (Homo sapiens) (UniProt Q03181). Description: qHTS assay to identify small molecule antagonists of the peroxisome proliferator-activated receptor delta (PPARd) signaling pathway (AID 743215; active means well fitted inhibition curve with a large enough effect in the signal ratio in the repeat runs, not every such curve was filed as active; the % refers to the signal ratio;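 further: cells stimulated with agonist L165041 at 300 nM final during compound exposure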). To be noted: HEK293H PPARd-UAS-bla, beta-lactamase FRET ratio, antagonist, 17 h; series mostly up to 62 µM. Summed up: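 Here, a reporter line (HEK293H, beta-lactamase under a UAS) measures PPARd signaling. Compounds are tested against agonist L165041 at 300 nM final concentration over 17 h at 37 C, with fluorescence read after substrate.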
Peroxisome proliferator-activated receptor delta (Homo sapiens), sequence (Q03181 whole entry, looked up): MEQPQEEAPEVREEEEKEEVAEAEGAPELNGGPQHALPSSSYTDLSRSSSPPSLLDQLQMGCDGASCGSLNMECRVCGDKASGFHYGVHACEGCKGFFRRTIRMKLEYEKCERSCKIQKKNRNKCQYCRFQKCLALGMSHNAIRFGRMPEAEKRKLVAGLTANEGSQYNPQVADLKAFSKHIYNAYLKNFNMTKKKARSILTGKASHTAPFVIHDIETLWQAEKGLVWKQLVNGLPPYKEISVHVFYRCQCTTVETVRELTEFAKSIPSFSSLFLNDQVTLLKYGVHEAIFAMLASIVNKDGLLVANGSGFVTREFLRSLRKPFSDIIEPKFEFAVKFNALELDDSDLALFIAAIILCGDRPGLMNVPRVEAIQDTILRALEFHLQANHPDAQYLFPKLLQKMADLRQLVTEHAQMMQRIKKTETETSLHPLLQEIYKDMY
For `CN1[C@@H]2CC[C@H]1CC(OC(=O)c1c[nH]c3ccccc13)C2` (stereo not given in full), the outcome was inactive.

For the molecule `O=S(=O)(O)C(F)(F)F`, the result was inactive.

Take `CC(C)(C)c1cccc(O)c1`: the result was inactive.

`OCCN1CCN(CCO)CC1`: the outcome was inactive.

Regarding `CCc1cc(Cl)c(OC)c(C(=O)NC[C@@H]2CCCN2CC)c1O`, the result was inactive.

For `O=Cc1ccc(F)c(Br)c1`, the outcome was inactive.

For `CC(=O)OC1C2(C)CCC(C2)C1(C)C` (stereo not given), the outcome was inactive.

As for `COC(=O)N[C@H](C(=O)N[C@@H](Cc1ccccc1)[C@@H](O)CN(Cc1ccc(-c2ccccn2)cc1)NC(=O)[C@@H](NC(=O)OC)C(C)(C)C)C(C)(C)C`, the result was inactive.

For `CCCCCCCCCC#N`, the result was inactive.

In the case of `O=C1CCCc2ccccc21`, the outcome was inactive.

Turning to `Cc1cn([C@@H]2O[C@H](CO)[C@@H](O)[C@@H]2F)c(=O)[nH]c1=O`, the result was inactive.

Consider `O=C(O)C(=O)Cc1c[nH]c2ccccc12`, for which the result was inactive.

As for `CCCCN1C[C@H](O)[C@@H](O)[C@H](O)[C@H]1CO`, the outcome was inactive.

In the case of `CC/C=C\CCOC(=O)CCCCC`, the outcome was inactive.

Regarding `COc1ccccc1N1CCN(CCCNc2cc(=O)n(C)c(=O)n2C)CC1`, the outcome was inactive.

For the molecule `CN(C)CCOc1ccccc1Cc1ccccc1`, the outcome was inactive.

For the molecule `CN(C)Cc1ccccc1`, the outcome was inactive.

Regarding `CC(Oc1c(Cl)cccc1Cl)C1=NCCN1` (stereo not given), the result was inactive.

On to `Cc1ccc([N+](=O)[O-])c(N)c1`, for which the result was inactive.

As to `O=C(CCCl)NCc1ccccc1`, the result was inactive.

With `NC/C=C/C(=O)O`, the outcome was inactive.

As to `Nc1cccc(S(=O)(=O)O)c1`, the result was inactive.

In the case of `CN1CCC[C@@H]1Cc1c[nH]c2ccc(CCS(=O)(=O)c3ccccc3)cc12`, the result was inactive.

Regarding `CC(C)OC(C)C`, the result was inactive.

On to `C[C@]12CCC(=O)C=C1CC[C@@H]1[C@@H]2CC[C@@]2(C)[C@H]1CC[C@]2(O)C(=O)CO`, for which the outcome was inactive.

On to `CC(C)Nc1nc(N)nc(Cl)n1`, for which the result was inactive.

Tested on in another assay: not listed separately
Kind of assay: qHTS assay to identify small molecule agonists of the farnesoid-X-receptor (FXR) signaling pathway - cell viability counter screen (AID 743218). Further: nearly all actives have a fitted effect of over 45% in size. Conditions: FXR-bla HEK293T viability, CellTiter-Glo luminescence, 16 h; series mostly up to 62.6 µM. In a few lines:
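Quantitative HTS counter screen measuring ATP-based viability via CellTiter-Glo luminescence in HEK 293T cells carrying a UAS-driven beta-lactamase reporter, after 16 h compound exposure at 37 C.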
In the case of `O=S(=O)(O)C(F)(F)F`, the Potency result is “inactive”.

As to `CCN1CC(CCN2CCOCC2)C(c2ccccc2)(c2ccccc2)C1=O` (stereo not given), the Potency result was “inactive”.

On to `CC(C)(C)c1cccc(O)c1`, for which the Potency entry was “inactive”.

In the case of `OCCN1CCN(CCO)CC1`, the Potency entry is “inactive”.

On to `O=Cc1ccc(F)c(Br)c1`, for which the Potency result was “inactive”.

With `CO[Si](C)(C)OC`, the Potency result was “inactive”.

Take `CC(C)C(=O)OCC(C)(C)C(O)C(C)C` (stereo not given): the Potency entry is “inactive”.

As to `C[C@@H]1CN(c2c(F)c(N)c3c(=O)c(C(=O)O)cn(C4CC4)c3c2F)C[C@H](C)N1`, the Potency result is “inactive”.

Regarding `COC(=O)N[C@H](C(=O)N[C@@H](Cc1ccccc1)[C@@H](O)CN(Cc1ccc(-c2ccccn2)cc1)NC(=O)[C@@H](NC(=O)OC)C(C)(C)C)C(C)(C)C`, the Potency entry is “inactive”.

Turning to `CCCCCCCCCC#N`, the Potency result is “inactive”.

In the case of `Cc1ccc(C)c(N)c1`, the Potency result was “inactive”.

For `O=C1CCCc2ccccc21`, the Potency result is “inactive”.

Consider `O=CCCc1ccccc1`, for which the Potency entry was “inactive”.

In the case of `O=C(O)C(=O)Cc1c[nH]c2ccccc12`, the Potency result was “inactive”.

For the molecule `CC/C=C\CCOC(=O)CCCCC`, the Potency entry is “inactive”.

`CC1(C)C(=O)N(Cl)C(=O)N1Br`: the Potency result is “inactive”.

`CN(C)CCOc1ccccc1Cc1ccccc1`: the Potency entry was “inactive”.

As to `CN(C)Cc1ccccc1`, the Potency entry was “inactive”.

As to `CC(Oc1c(Cl)cccc1Cl)C1=NCCN1` (stereo not given), the Potency result is “inactive”.

On to `O=C(O)CN(CCN(CC(=O)O)CC(=O)O)CCN(CC(=O)O)CC(=O)O`, for which the Potency entry was “inactive”.

Regarding `Cc1ccc([N+](=O)[O-])c(N)c1`, the Potency entry was “inactive”.

Take `NC/C=C/C(=O)O`: the Potency entry is “inactive”.

For `Nc1cccc(S(=O)(=O)O)c1`, the Potency entry was “inactive”.

For `CN1CCC[C@@H]1Cc1c[nH]c2ccc(CCS(=O)(=O)c3ccccc3)cc12`, the Potency result is “inactive”.

Turning to `CC(C)OC(C)C`, the Potency entry is “inactive”.

Consider `CCOC(=O)c1cc(=O)c2c(OCC(COc3cccc4oc(C(=O)OCC)cc(=O)c34)OC(=O)[C@@H](N)CCCCN)cccc2o1`, for which the Potency result was “inactive”.

With `CC(C)=CCC[C@](C)(O)[C@@H]1CC=C(C)CC1`, the Potency entry was “inactive”.

Consider `O=C(C(Cl)Cl)N1CCOC12CCCCC2`, for which the Potency entry was “inactive”.

Take `C[C@]12CCC(=O)C=C1CC[C@@H]1[C@@H]2CC[C@@]2(C)[C@H]1CC[C@]2(O)C(=O)CO`: the Potency result is “inactive”.

On to `CC(C)Nc1nc(N)nc(Cl)n1`, for which the Potency result was “inactive”.
